# Screening results as filed in PubChem BioAssay.
# An excerpt weighted towards active compounds, which were near 6.5% of everything screened.
# Vaccinia mCherry = qHTS for Stage-Specific Inhibitors of Vaccinia Orthopoxvirus: mCherry Reporter Primary qHTS; 310,000 compounds, 0.63% hits; Potency, µM (series often up to 36.5 µM), inactives show at the top dose activity change, negative = inhibition, most hits filed as inhibitors; AID 720579, 2013; Vaccinia virus mCherry reporter infection, fluorescence; calls by dose curve; tested in A549 cells; note: potency is the fitted concentration of half-maximal effect; nearly all actives have a fitted effect of over 35% in size
# FMDV inh = High Throughput Screening for Foot and Mouth Disease Virus Antivirals; AID 1159524, 2015; Potency, µM (top dose mostly 57.9 µM), without a hit: at the highest dose activity change, negative = inhibition, hits mostly inhibitors; FMDV antiviral cell-based qHTS; 410,000 compounds, 1.2% hits; calls by dose curve; tested in HEK293T cells; note: read-out not given here; potency is the fitted concentration of half-maximal effect; nearly all actives have a fitted effect of over 45% in size
# Vaccinia Venus = qHTS for Stage-Specific Inhibitors of Vaccinia Orthopoxvirus: Venus Reporter Primary qHTS; Potency, µM (doses to about 36.5 µM), for inactives: at the highest dose activity change, negative = inhibition, usual class: inhibitors; Vaccinia virus Venus reporter expression, fluorescence; 330,000 compounds, 0.46% hits; calls by dose curve; tested in A549 cells; note: potency is the fitted concentration of half-maximal effect; nearly all actives have a fitted effect of over 30% in size
# LASV entry inh = qHTS for Inhibitors of binding or entry into cells for Lassa Virus; Lassa virus pseudotype entry inhibition, cell reporter; Potency, µM (doses to about 37.9 µM), for the others: at the top dose activity change, negative = inhibition, usual class: inhibitors; 300,000 compounds, 1.2% hits; AID 540256, 2011; calls by dose curve; tested in HEK293 cells; note: potency is the fitted concentration of half-maximal effect; nearly all actives have a fitted effect of over 50% in size
# HCMV antiviral = qHTS Assay for inhibitors of the human cytomegalovirus (HCMV); HFF cells, HCMV-luciferase reporter, 72 h; hits give low values; activity change, negative = inhibition, % at 57.5 µM; 410,000 compounds, 4.5% hits; in the data active = activity change below about -60%; inconclusive = no clear call, values can overlap the other calls; inactive = above about -39%
#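 Human foreskin fibroblasts infected with luciferase-reporter HCMV at MOI 1 PFU/cell, compounds at two doses. Luciferase measured 72 h post infection; normalized to buffer-only basal and Salinomycin (10uM) controls.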
# Marburg entry inh = qHTS for inhibitors of binding or entry into cells for Marburg Virus. Potency, µM (series often up to 37.8 µM), without a hit: at the highest dose activity change, negative = inhibition, hits mostly inhibitors. Marburg virus pseudotyped entry inhibition, cell reporter. AID 540276, 2011. 300,000 compounds, 1.8% hits; calls by dose curve; tested in HEK293 cells; note: potency is the fitted concentration of half-maximal effect
# The depositor's hits bear a star; i = inactive; ? = inconclusive; · = no result given; + = active, no number; [ ] = another dose, or the depositor's remark. % is set by controls: 0 for no effect and ±100 for the full control effect.
SMILES,Vaccinia mCherry,FMDV inh,Vaccinia Venus,LASV entry inh,HCMV antiviral,Marburg entry inh
O=C(N/N=C/c1ccccn1)c1cccc([N+](=O)[O-])c1,-5.9%,-1.8%,-9.7%,-19.5%,-14.0,?
Cn1c(SCC(=O)N2CCN(c3cccc(Cl)c3)CC2)nnc1-c1ccncc1,·,?,·,-17.7%,-66.8*,-26.4%
CCCCn1c(SCC(=O)Nc2cccc(OC)c2)nc2c(sc3ccccc32)c1=O,-20.2%,24.8%,-17.5%,24.1%[46.1 µM],14.5,·
COc1ccc(OC)c(C(=O)N2CCOc3ccc(C(C)(O)CN(C)C)cc3C2)c1 (centres undefined),-11.5%,0.0%,-6.2%,·,·,·
CSc1ccccc1C(=O)NCc1nc(-c2cccc(NC(=O)c3ccoc3C)c2)oc1C,?,31.6µM*,-29.2%,·,·,·
CN(CCCS(=O)(=O)[O-])c1ccc(/C=C/c2ccc3ccccc3[n+]2C)cc1,·,-13.3%,·,·,94.0,·
CC(C)=CCN1CCN(CCC2=C(C)CCCC2(C)C)CC1CCO (centres undefined),·,-14.2%,·,·,-66.3*,·
O=C(Nc1ccc(Br)cc1)c1cccc(C(=O)Nc2ccc(Br)cc2)c1,-19.0%,17.6%,-17.4%,10.8%[46.1 µM],-0.6,·
CCOC(=O)c1cnc2c(C(F)(F)F)cccc2c1N1CCOCC1,·,31.6µM*,-29.9%,-3.7%,?,-24.0%
COCCN1C(=O)NC(c2ccccc2)C(C(=O)OC)=C1C (centres undefined),·,·,·,·,·,8.2%[14.2 µM]
CC(C)c1ccc(/C=N/n2c(-c3ccccc3)n[nH]c2=S)cc1,·,3.0%,·,·,-65.9*,·
CCC(C)NCCOCCOc1ccc(Cl)c(C)c1C (centres undefined),-13.4%,?,?,?,-82.6*,?
COC(=O)C1=CN(c2ccc(C(C)(C)C)cc2)C(N)=C(C#N)C1c1ccc(OC)cc1 (centres undefined),?,-25.4%,-7.8%,·,-77.1*,·
CCCCn1c(O)c(C(CC)=Nc2ccc3c(c2)CCC3)c(=O)[nH]c1=O,·,-7.5%,·,1.3µM*,-25.1,-14.3%
O=C(Nc1ccccc1)[C@@H]1CC=C[C@@H]2CCN(C3CC3)C(=O)[C@@H]21,i,·,-6.4%,·,·,·
O=C(Nc1ccccc1N1CCN(C(=O)c2ccccc2)CC1)c1cc2ccccc2o1,-8.1%,?,-5.1%,11.3%,19.3,?
Cc1ccc(-n2nnnc2CNC(=O)c2ccc(F)cc2)cc1C,-11.3%,2.2%,-3.1%,-5.3%[46.1 µM],4.1,·
COC(=O)c1cc(S(=O)(=O)C(C)C)c(S(C)=O)s1 (centres undefined),10µM*,-17.5%,?,-2.1%[46.1 µM],-66.4*,11.2µM*
O=C(CCl)Nc1cn(-c2ccccc2)nc1-c1ccc(F)cc1,?,15.8µM*,-20.2%,11.2µM*,-72.2*,?
Cc1ccc(NC(=O)/C=C/c2ccco2)cc1S(=O)(=O)N1CCCCCC1,·,0.0%,·,·,-89.2*,·
Cc1ccc(NC(=S)N2CCN(S(=O)(=O)c3ccc(F)cc3)CC2)cc1,-17.0%,24.5%,-15.3%,-1.3%,·,22.3%
OC(c1ccc(Cl)cc1)c1nnc(Nc2ccc(F)c(Cl)c2)s1 (centres undefined),·,·,·,·,-63.3*,·
FC(F)(F)c1ccccc1-c1nc(NCc2cccnc2)c2ccccc2n1,·,-25.4%,·,·,·,·
CCOC(=O)C1=Nc2ccccc2C1=[N+]=[N-],?,-0.5%,?,?,-100.4*,?
COc1cccc(NC(=O)C(=O)NCC(c2cccnc2)N2CCN(c3ccccc3)CC2)c1 (centres undefined),-15.2%,-1.1%,-14.3%,11.2µM*,69.7,·
SMILES,Vaccinia mCherry,FMDV inh,Vaccinia Venus,LASV entry inh,HCMV antiviral,Marburg entry inh
Cc1ccc(C)n1C1C(=O)N(Cc2ccc(C(F)(F)F)cc2)c2ccc(OC(F)(F)F)cc21 (centres undefined),·,·,·,·,0.8,·
Cc1ccc(NC(=O)c2ccc3c(=O)n4c(nc3c2)CCCCC4)nc1,-6.9%,-9.0%,-7.8%,-22.0%,-7.7,-1.8%
O=S(=O)(Nc1c(S(=O)(=O)c2ccccc2)c2nc3ccccc3nc2n1C1CCCCC1)c1ccccc1,12.6µM*,?,10µM*,-4.6%,34.8,1.4%
CCCn1c(C(O)c2ccc(OC)cc2)nc2ccccc21 (centres undefined),-23.7%,-17.5%,-24.0%,1.3%,-12.7,10.7%[46.1 µM]
Cc1ccc(-n2c(-c3cccs3)nc3nc4ccccc4nc32)cc1,·,·,·,·,-63.0*,·
Nc1ccc(C(=O)OCC(=O)N2CCc3ccccc3C2)cc1[N+](=O)[O-],-2.8%,-6.4%,-14.0%,?,-20.2,24.4%
Cn1c(=O)n(C)c2cc(NS(=O)(=O)c3ccc4c(c3)CCCC4)ccc21,·,?,·,-4.8%,-107.1*,?
COc1ccc(/C=C2\SC(=O)N(CCCC(=O)Nc3cc(Cl)ccc3C(=O)O)C2=O)cc1,i,0.282µM*,-1.8%,0.398µM*,-92.9*,1.26µM*
CCN(CCNC(=O)Nc1ccc(Cl)cc1)c1ccccc1,·,?,?,15.8µM*,-21.3,?
O=C(O)c1cccc(S(=O)(=O)N(Cc2ccccc2)c2ccc(Cl)cc2)c1,i,-9.8%,-6.2%,13.0%[46.1 µM],?,?
Cc1cc2c(cc1C)NC(CC(=O)Nc1ccccc1)C(=O)N2 (centres undefined),1.4%,-1.2%,-6.6%,?,-99.9*,-3.8%[46.1 µM]
COc1cccc2c1C(=O)/C(=C\c1ccc(N(C)C)cc1)C2,-23.8%,·,212.7%,·,·,·
CCOc1ccccc1-c1cc(C(=O)N/N=C/c2ccc(O)c(OC)c2)c2ccccc2n1,12.6µM*,?,9.7%,7.08µM*,-33.2,?
C=C(C)COc1ccc(-c2nc(N)ncc2-c2ccc(OC)c(OC)c2)c(O)c1,-10.7%,-22.3%,-26.8%,-1.7%[46.1 µM],118.1,12.6µM*
CN(c1ccccc1)S(=O)(=O)c1cccc(NC(=O)c2cc(=O)c3ccccc3o2)c1,-11.9%,31.6µM*,-3.6%,?,-66.2*,12.6µM*
COc1cccc(CNC(=O)c2c(C)nn(-c3ccc(F)cc3)c2-n2cccc2)c1,-2.6%,?,1.6%,-4.6%[46.1 µM],-29.3,·
COc1ccc(CN2CCc3ccc(NC(=O)CCc4ccccc4OC)cc3C2)c(O)c1,?,?,-29.9%,?,-72.2*,?
CNC(=O)CSc1nnc(-c2ccccc2)n1C,i,251µM*,8.1%,·,-21.0,·
